Measured values published in ChEMBL document CHEMBL4513216, “Probing the Open Global Health Chemical Diversity Library for Multistage-Active Starting Points for Next-Generation Antimalarials” (ACS Infect Dis, 2020).
Among all 69,000 compounds or so, about 8,600 (12%) showed an effect of 50% or more. The sample as a whole holds a higher share of strong results than the screen did.

test system: Plasmodium berghei; experiment: Screen against P. berghei liver stage (PbLuc), transformed with Luciferase, at 10uM; assay type: functional, HepG2; conditions: tested at 10 uM

Compared with `CC(C)(C)c1nc(CC(=O)N2CCCC(n3cncn3)C2)cs1` (centres undefined), `Cc1nc(C)n(C2CCCN(C(=O)c3ccnc(N(C)C)c3)C2)n1` (centres undefined) is lower in INHIBITION: 47.65% for the first, 14.4% for the second.

Compared with `Cc1ccc(C2(O)CCN(C(=O)c3ccc(S(N)(=O)=O)cc3)CC2)nc1`, `CS(=O)(=O)c1ccc(C(=O)N2CCCC(n3cccn3)C2)cc1` (centres undefined) is lower in INHIBITION: 38% for the first, 18.8% for the second.

Compared with `OC(COCc1cccs1)Cn1cc(Cl)cn1` (centres undefined), `OC(COCc1cccs1)Cn1cc(Br)cn1` (centres undefined) is lower in INHIBITION: 75.2% for the first, -28.4% for the second.

First: OC(COCc1cccs1)Cn1cc(-n2cccc2)cn1 (centres undefined)
Second: OC(COCc1cccs1)CSc1nnc2ccccn12 (centres undefined)
The INHIBITION of the first is lower: 8.46% for the first, 56.5% for the second.

First: OC(COCc1ccco1)CSc1nnc2ccccn12 (centres undefined)
Second: OC(COCc1ccccc1)CSc1nnc2ccccn12 (centres undefined)
The INHIBITION of the first is lower: 14.8% for the first, 42.6% for the second.

First: CSCC(=O)NC1CC(=O)N(CCc2ccccc2)C1 (centres undefined)
Second: CCN1C(=O)CCC12CCCN(CCc1ccccc1)C2 (centres undefined)
The INHIBITION of the first is lower: -17.6% for the first, 0.112% for the second.

First: CCn1nc(C)c(NC(=O)CN2CCN(C(C)=O)CC2)c1C
Second: Cc1ccoc1C(=O)N1CCCN(Cc2cnn(C)c2)CC1
The INHIBITION of the first is lower: -4.23% for the first, 15.6% for the second.

Going from `CS(=O)(=O)N1CC2(CCN(CC3CCCCC3)CC2)Cc2ccccc21` to `O=C1COC2(CCN(CC3CC3)CC2)CN1c1ccccc1`, the INHIBITION falls from 46.6% to 36.8%.

Compared with `O=C(Nc1ccc2c(ccn2CCN2CCOCC2)c1)c1ccccn1`, `O=C(c1ccccc1N1CCOCC1)N1CCCC(n2ccnc2)C1` (centres undefined) is higher in INHIBITION: -4.15% for the first, 22.1% for the second.

Compared with `CC(C)OCCCN(Cc1ccncc1)Cc1cc(F)cc(F)c1`, `Cc1noc(CN(Cc2cccc(C#N)c2)Cc2cccs2)n1` is higher in INHIBITION: -26.2% for the first, 1.98% for the second.

Compared with `CCOCCN1CCN(c2ncccc2C#N)CC1CC` (centres undefined), `COCCNc1ccc(CC2CCCN(c3ncccn3)C2)nn1` (centres undefined) is higher in INHIBITION: 4.03% for the first, 28.05% for the second.

Compared with `O=C(c1ccncn1)N1C[C@@H]2CN(Cc3cccnc3)CCO[C@@H]2C1`, `O=C(N1CCCC1)N1C[C@@H](OCc2cccnc2)[C@H]2OCCC[C@H]21` is lower in INHIBITION: 17.5% for the first, -55.7% for the second.

First: CCOCc1cccc(NC(=O)C2COCCO2)c1 (centres undefined)
Second: CCOC(=O)COc1cccc(NC(=O)C2COCCO2)c1 (centres undefined)
The INHIBITION of the first is higher: 59.3% for the first, 8.24% for the second.

Going from `O=C(OCc1ccccc1)c1cccc(NC(=O)C2COCCO2)c1` (centres undefined) to `O=C(Nc1cccc(OCc2cccc(F)c2)c1)C1COCCO1` (centres undefined), the INHIBITION falls from 7.44% to -47.4%.

First: O=C(Nc1cccc(OCc2ccc(F)cc2)c1)C1COCCO1 (centres undefined)
Second: O=C(Nc1ccc(OCc2cccc(F)c2)c(F)c1)C1COCCO1 (centres undefined)
The INHIBITION of the first is lower: 10.3% for the first, 78.4% for the second.

Compared with `CN(C)C(=O)N1Cc2nnn(C)c2C(COCc2cccnc2)C1` (centres undefined), `Cc1nc(COCC2CN(C(N)=O)Cc3nccn3C2)cs1` (centres undefined) is higher in INHIBITION: 27.6% for the first, 40.5% for the second.

First: c1nc(CCC2CCCN2)cc(N2CCCOCC2)n1 (centres undefined)
Second: CC(NC(=O)c1ccnc(C2CC2)n1)C1(N2CCOCC2)CCCC1 (centres undefined)
The INHIBITION of the first is higher: 48.9% for the first, -20.3% for the second.

Going from `COCCC(=O)NCC1CCC(C(c2ccccn2)N(C)C)CC1` (centres undefined) to `O=C(NCCn1ccc(-c2ccccn2)n1)C1CCC1`, the INHIBITION rises from 3.48% to 14.3%.

First: Cc1ccc(-c2ccnc(N(C)CC3CCCN3C)n2)c(C)n1 (centres undefined)
Second: CCN1CCCC(CN(C)c2nccc(-c3ccc(C)nc3C)n2)C1 (centres undefined)
The INHIBITION of the first is lower: 10.6% for the first, 76.7% for the second.

Going from `Cc1ccc(-c2ccnc(N(C)CC3CCCO3)n2)c(C)n1` (centres undefined) to `COc1ccc(CN2CCCCC2c2n[nH]cc2-c2cc(C)no2)cc1` (centres undefined), the INHIBITION falls from 47.4% to 34.1%.

Compared with `CC(C)n1c(=O)[nH]c2cn(-c3ccc(Cl)cc3)c(=O)n21`, `Cc1ccc(OCCN(C)Cc2nc3c(cnn3C)c(=O)[nH]2)cc1` is higher in INHIBITION: -10.1% for the first, 23.7% for the second.

Compared with `COc1ccc(-c2cc(N)on2)cc1OC`, `COc1cccc(-c2cnc(C3CCNCC3)cn2)c1` is lower in INHIBITION: 26.3% for the first, -28.6% for the second.

Going from `CCN1CCc2c(sc3c2C(=O)NC(C=Cc2ccco2)N3)C1` (centres undefined) to `CCn1cc(S(=O)(=O)Nc2nc3c(s2)CC(C)CC3)cn1` (centres undefined), the INHIBITION falls from 49.9% to 11.7%.

First: Cc1cccc(CN2CCCCC2c2n[nH]cc2-c2cc(C)no2)c1 (centres undefined)
Second: CCc1ccc(CN2CCCCC2c2n[nH]cc2-c2cc(C)no2)cc1 (centres undefined)
The INHIBITION of the first is lower: 31.3% for the first, 66.6% for the second.

Going from `COCc1ncn2c1CN(C(=O)c1cnc3ccccc3c1)CC2` to `O=C(O)c1cn(CC2CCCN(c3cnc4ccccc4n3)C2)nn1` (centres undefined), the INHIBITION falls from 33.2% to 6.24%.

First: Cc1cccc(C)c1NC(=O)c1cccc(N(C)S(C)(=O)=O)c1C
Second: CCNC(=O)c1ccc(NC(=O)N(C)Cc2cccn2C)c(C)c1
The INHIBITION of the first is lower: 16.1% for the first, 54.6% for the second.

Going from `CCn1c(CN2CCC(O)(c3ccc4c(c3)OCO4)CC2)cnc1SC` to `CCn1c(CN2CCCC(O)(c3ccc(F)cc3)CC2)cnc1SC` (centres undefined), the INHIBITION rises from 34.15% to 51.1%.

Going from `Cc1ncc(CN2CCCC(O)(c3ccc(F)cc3)CC2)n1C` (centres undefined) to `Cc1ccc(CN2CCC3(CCC3NC(=O)c3ccn(C)c3)CC2)s1` (centres undefined), the INHIBITION falls from 21.255% to -6.39%.

Compared with `CN(C)Cc1ccc(C(=O)N2CCCC(n3cccn3)C2)cc1` (centres undefined), `O=C(c1ccc(CN2CCCC2)cc1)N1CCCC(n2cccn2)C1` (centres undefined) is lower in INHIBITION: 61.9% for the first, 11.7% for the second.

Going from `Cc1cnn(C2CCCN(C(=O)c3cccc(Cn4ccnc4)c3)C2)c1` (centres undefined) to `O=C(c1cccc(Cn2ccnc2)c1)N1CCCC(n2cccn2)C1` (centres undefined), the INHIBITION rises from 42.9% to 56.55%.

Going from `CCc1ccc(C(=O)N2CCCC(c3nn[nH]n3)C2)cc1` (centres undefined) to `CCc1nc(C2CCCN(C(=O)c3ccc(F)cc3)C2)no1` (centres undefined), the INHIBITION falls from 67.4% to 27.4%.

First: CCc1nc(C2CCCN(C(=O)c3ccc(Cl)cc3)C2)no1 (centres undefined)
Second: CCc1nc(C2CCCN(C(=O)c3cccnc3O)C2)no1 (centres undefined)
The INHIBITION of the first is higher: 23.4% for the first, 9.14% for the second.

First: O=C(c1cccc(Cn2ccnc2)c1)N1CCCC(n2ccnc2)C1 (centres undefined)
Second: O=C(O)c1cn(CC2CCCN(c3ccc4ccccc4n3)C2)nn1 (centres undefined)
The INHIBITION of the first is lower: 22.3% for the first, 46.6% for the second.

Compared with `CS(=O)(=O)NCc1nnc2n1CCN(Cc1ccccn1)C2`, `Cc1cc(C2CCCN(CCc3ccccn3)C2)n[nH]1` (centres undefined) is lower in INHIBITION: 36.9% for the first, -0.0706% for the second.

Going from `CN(C)c1cnn(Cc2nc3ccccc3n2C)c(=O)c1` to `CC(C)(C)c1cn(CC2CCCN(c3cnc4ccccc4n3)C2)nn1` (centres undefined), the INHIBITION rises from 29.4% to 89.6%.

Compared with `CCC(C)[C@H](N)c1nnc(SCC(=O)Nc2ccc(C)cc2C)o1` (some centres undefined), `CNC(=O)c1ccc(NC(=O)NC(C)CCc2cccn2C)c(C)c1` (centres undefined) is lower in INHIBITION: 40.4% for the first, 23.7% for the second.

Going from `N#Cc1c(F)cccc1N1CCCC(C(=O)Nc2nccs2)C1` (centres undefined) to `NC(=O)c1cc(C2CCCN(CCc3ccccn3)C2)n[nH]1` (centres undefined), the INHIBITION rises from -1.85% to 28.7%.

First: Cc1occc1C(=O)N1CCOCC2(CCN(Cc3nccs3)C2)C1 (centres undefined)
Second: O=C1COC2(CCN(Cc3cccs3)CC2)CN1c1ccsc1
The INHIBITION of the first is lower: 18.5% for the first, 21.1% for the second.

First: COCC(=O)N1C[C@H]2CNC[C@@]2(C(=O)NCc2snnc2C)C1
Second: CCC(=O)N1CCC2(CC1)C(c1cccnc1)CC(=O)N2CCOC (centres undefined)
The INHIBITION of the first is lower: -21.8% for the first, 59.3% for the second.

Going from `CCn1ccnc1CN1CCN(C(C)C(=O)NC2CCCC2)CC1` (centres undefined) to `O=C1CCC2(CCCN(CCn3cc(Cl)cn3)C2)CN1C1CCCC1` (centres undefined), the INHIBITION falls from 36.85% to 31.5%.

First: Cc1nn(C)c(C)c1-c1cc(-c2cc(CC(=O)O)cs2)nc(N)c1C#N
Second: CCn1cc(-c2cc(-c3cc(CC(=O)O)cs3)nc(N)c2C#N)c(C)n1
The INHIBITION of the first is higher: 45.8% for the first, 37.6% for the second.

Going from `CCn1cc(-c2cc(-c3cc(CN(C)C)cs3)nc(N)c2C#N)c(C)n1` to `CCc1ncnc2c1CCN(Cc1ccc3c(c1)OCO3)CC2`, the INHIBITION falls from 76.6% to -6.39%.

First: O=C(NCCS(=O)(=O)N1CCN(c2ncccn2)CC1)c1ccccc1
Second: COc1ncccc1NC(=O)C1CC(=O)N(Cc2ccccn2)C1 (centres undefined)
The INHIBITION of the first is lower: -101% for the first, -8.69% for the second.

Compared with `Cc1cc(C2CCCN(CCc3ccc4c(c3)CCO4)C2)n[nH]1` (centres undefined), `NC(=O)c1cc(C2CCCN(CCc3ccc4c(c3)CCO4)C2)n[nH]1` (centres undefined) is lower in INHIBITION: 90.2% for the first, 74.3% for the second.

Compared with `NC(=O)c1cc(C2CCCN(Cc3ccc4c(c3)OCCO4)C2)n[nH]1` (centres undefined), `O=C(C1CCCN(CCc2ccc3c(c2)CCO3)C1)N1CCCC1` (centres undefined) is lower in INHIBITION: 11.8% for the first, 6.11% for the second.

First: Cc1noc(C)c1CN1CCCC1c1c(C)nn(C)c1Cl (centres undefined)
Second: Cc1nn(C)c(C)c1C1SCC(=O)Nc2c1c(O)nn2C(C)C (centres undefined)
The INHIBITION of the first is lower: -16% for the first, 52.5% for the second.

Compared with `CC(CCc1ccccc1F)C(=O)NS(C)(=O)=O` (centres undefined), `CC(CCc1ccccc1F)C(=O)NS(=O)(=O)N(C)C(C)C` (centres undefined) is higher in INHIBITION: 12.9% for the first, 80.9% for the second.

Compared with `CC(CCc1ccccc1F)C(=O)NS(=O)(=O)CC1CC1` (centres undefined), `O=C(NC[C@H]1CCCO1)c1ccc(S(=O)(=O)N2C[C@H]3C[C@@H]2CN3)cc1` is higher in INHIBITION: 10.6% for the first, 30.7% for the second.

Going from `Cc1cnc(CCNc2cccc(CC3CCCNC3)n2)s1` (centres undefined) to `COCCN1C(=O)CC(c2cccnc2)C12CCN(C(=O)C1CC1)CC2` (centres undefined), the INHIBITION falls from 41.5% to 24%.

First: O=C1COC2(CCN(CC3CC3)CC2)CN1c1ccsc1
Second: O=C(CC1CC1)N1CCC2(CC1)CN(c1ccsc1)C(=O)CO2
The INHIBITION of the first is higher: 78.8% for the first, 38.1% for the second.

Compared with `O=C1COC2(CCN(Cc3ccoc3)CC2)CN1c1ccsc1`, `O=C1COC2(CCN(Cc3ccoc3)CC2)CN1c1ccccc1` is lower in INHIBITION: 52.9% for the first, -23.4% for the second.

Going from `CC(C)C(=O)N1CCCC1C(=O)Nc1cc(C(F)(F)F)ccc1F` (centres undefined) to `CCNC(=O)c1ccc(NC(=O)N(C)Cc2cc(C)on2)cc1`, the INHIBITION falls from 20.6% to -41.4%.

Compared with `CN(Cc1ccncc1)C(=O)NC1CCS(=O)(=O)C1` (centres undefined), `COCCN1C(=O)CC(c2cccnc2)C12CCN(C)CC2` (centres undefined) is higher in INHIBITION: -4.12% for the first, 27.6% for the second.

Going from `Cc1c(C2SCC(=O)Nc3c2c(O)nn3C(C)C)cnn1C` (centres undefined) to `Cc1nn(C)cc1C1SCC(=O)Nc2c1c(O)nn2C(C)C` (centres undefined), the INHIBITION rises from 13.1% to 30.5%.

Work on `CCCc1nc(NCCCOC)c2c(n1)c(C)nn2CC` yielded an INHIBITION of 29.18%.
